Among the data in PubChem BioAssay (NCI) are growth values, retold here.

Some test systems named below: NCI-H23 lung; NCI-H226 lung; NCI-H322M lung; HOP-62 NSCLC; NCI-H460 lung; HOP-92 NSCLC; NCI-H522 lung; A549/ATCC NSCLC; 786-0 renal; COLO 205 colon; DU-145 prostate; K-562 leukemia; MALME-3M melanoma; MDA-MB-231 breast; RXF 393 renal; SF-268 CNS; SF-295 CNS; SF-539 CNS; UACC-257 melanoma; M14 melanoma.
What all share (assay): NCI-60 one-dose screen, 48 h (100 = growth as untreated, 0 = no growth, -100 = all killed)
What all share (details): 10 µM unless noted

Structures are written as SMILES. This is part of a sample that, as a whole, favours compounds with a hit. Of some 83,000 tested, about 20% had one in any assay.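 How to read the values: 0–100, growth inhibition (40 = 60% inhibited); 0, no net growth; -100 to 0, cell death (-40 = 40% of starting cells died; -100 = all dead).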 Unmarked numbers belong to inactive results. Active and inactive are the calls of the source. Rule for the calls: active = growth percent below 10; inactive = the rest.

With `C=C1C(=O)O[C@H]2[C@H]1CC/C(COC(=O)/C=C\C(=O)NCc1ccc(Cn3c(=O)sn(-c4ccccc4)c3=O)cc1)=C\CC[C@@]1(C)O[C@@H]21`, the growth was 92.1% with NCI-H23 lung; 105% in the test on NCI-H226 lung; 107% in the test on NCI-H322M lung; 105% with HOP-62 NSCLC; 96.7% in the test with NCI-H460 lung; 84.4% in the test on HOP-92 NSCLC. The growth is -5.66% (active) in the test on NCI-H522 lung; 98% with A549/ATCC NSCLC; 70.5% with 786-0 renal; 9.17% (active) in the test on COLO 205 colon; 55.7% in the test on DU-145 prostate; 16.2% in the test on K-562 leukemia. In addition, the growth is 55.9% in the test with MALME-3M melanoma; 85.6% in the test on MDA-MB-231 breast; 84.3% in the test on RXF 393 renal; 99.1% with SF-268 CNS; 103% in the test with SF-295 CNS; 92% with SF-539 CNS. The growth with UACC-257 melanoma is 73.8%; in the test with M14 melanoma it was 47.8%.

Turning to `Cn1c(/C=C/[N+](=O)[O-])cc2ccccc21`, the growth was -24.5% (active) in the test with NCI-H23 lung; 4.78% (active) in the test on NCI-H226 lung; 105% in the test with NCI-H322M lung; 76.7% in the test on HOP-62 NSCLC; 62.7% in the test on NCI-H460 lung; 84% in the test on HOP-92 NSCLC. Moreover, the growth in the test on NCI-H522 lung was 70.5%; in the test on A549/ATCC NSCLC it was 48%; in the test with 786-0 renal, 75.7%; with COLO 205 colon, 12.5%; in the test with DU-145 prostate, -8.11% (active); with K-562 leukemia, 7.24% (active). Further, the growth in the test with MALME-3M melanoma was 91.4%; with MDA-MB-231 breast, 63%; in the test with RXF 393 renal, -97.1% (active); in the test with SF-268 CNS, 93.4%; in the test on SF-295 CNS it was 40.4%; in the test on SF-539 CNS, -53.4% (active). Further, the growth in the test on UACC-257 melanoma is -5.1% (active); in the test on M14 melanoma, -70.1% (active).

As for `O=C(Nc1cccc(NC(=O)C2CCCCC2)c1)c1ccccn1`, the growth in the test with NCI-H23 lung was 88.3%; in the test on NCI-H226 lung it was 106%; in the test with NCI-H322M lung it was 89.2%; with HOP-62 NSCLC, 100%; in the test with NCI-H460 lung, 114%; with HOP-92 NSCLC, 112%. For the same molecule, the growth in the test on NCI-H522 lung was 89.9%; with A549/ATCC NSCLC, 102%; with 786-0 renal it was 95%; in the test on COLO 205 colon, 117%; with DU-145 prostate, 103%; with K-562 leukemia, 85.2%. Moreover, the growth is 91% with MALME-3M melanoma; 104% in the test on MDA-MB-231 breast; 125% with RXF 393 renal; 95.7% in the test with SF-268 CNS; 97.9% in the test with SF-295 CNS; 98.1% in the test on SF-539 CNS. Further, the values for the growth with UACC-257 melanoma and in the test with M14 melanoma were 108% and 91.7%, respectively.

Consider `C=CCN=C(N)SCCCCCCSC(N)=NCC=C`, for which the growth with NCI-H23 lung was 105%; in the test on NCI-H226 lung, 97.1%; with NCI-H322M lung, 103%; in the test on HOP-62 NSCLC, 75.1%; in the test with NCI-H460 lung, 102%; in the test on HOP-92 NSCLC, 63.3%. Also, the growth with NCI-H522 lung is 64.4%; in the test with A549/ATCC NSCLC, 86.8%; with 786-0 renal, 92.2%; with COLO 205 colon it was 86.4%; in the test with DU-145 prostate it was 107%; in the test with K-562 leukemia, 79.2%. For the same molecule, the growth with MALME-3M melanoma is 98.7%; with MDA-MB-231 breast it was 94.8%; in the test with RXF 393 renal it was 109%; in the test with SF-268 CNS, 95%; in the test on SF-295 CNS it was 97.3%; in the test with SF-539 CNS, 99.6%. The figures for the growth in the test with UACC-257 melanoma and in the test on M14 melanoma were 87.8% and 92.4%, respectively.

Turning to `COc1cc(/C=C/c2cc(/C=C/c3ccc(O)c(OC)c3)n(C(=O)Nc3ccc(F)cc3)n2)ccc1O`, the growth in the test with NCI-H23 lung was 10.7%; in the test on NCI-H226 lung it was 15.9%; in the test on NCI-H322M lung, 27.3%; in the test with HOP-62 NSCLC, 30.2%; in the test on NCI-H460 lung, 8.35% (active); in the test on HOP-92 NSCLC, -3.45% (active). In addition, the growth in the test with NCI-H522 lung is -6.04% (active); in the test on A549/ATCC NSCLC, 12%; with 786-0 renal it was -6.9% (active); with COLO 205 colon, 8.73% (active); in the test on DU-145 prostate, 6.78% (active); with K-562 leukemia, 0.22% (active). For the same molecule, the growth is 9.15% (active) in the test with MALME-3M melanoma; 33.6% in the test on MDA-MB-231 breast; -43.8% (active) in the test with RXF 393 renal; 20.1% with SF-268 CNS; -21.6% (active) in the test with SF-295 CNS; 3.68% (active) with SF-539 CNS. For the same molecule, the growth with UACC-257 melanoma was 13.7%; in the test on M14 melanoma it was 2.69% (active).

On to `COc1cc(N2C(=O)[C@H](c3ccccc3)C2c2ccc(SC)cc2)cc(OC)c1OC` (stereo not given in full), for which the growth is 16% with NCI-H23 lung; 56.1% in the test with NCI-H226 lung; 37.7% in the test with NCI-H322M lung; 20.7% in the test on HOP-62 NSCLC; 4.99% (active) in the test on NCI-H460 lung; -0.302% (active) with HOP-92 NSCLC. Besides, the growth with NCI-H522 lung is -9.45% (active); with A549/ATCC NSCLC it was 4.39% (active); with 786-0 renal it was 5.94% (active); in the test with COLO 205 colon it was -52% (active); with DU-145 prostate, 6.14% (active); in the test with K-562 leukemia, 5.06% (active). The growth in the test on MALME-3M melanoma is 63.3%; in the test with MDA-MB-231 breast it was 28%; in the test on RXF 393 renal it was -4.2% (active); with SF-268 CNS, 25.3%; in the test on SF-295 CNS, -6.29% (active); in the test on SF-539 CNS it was 8.41% (active). Also, the values for the growth with UACC-257 melanoma and with M14 melanoma were 33.3% and 5.09% (active), respectively.

`NC(=O)OCCn1cc(-c2nc(-c3c[nH]c4ncccc34)cs2)c2ccccc21`: the growth with NCI-H23 lung was 63.3%; with NCI-H226 lung it was 53%; in the test on NCI-H322M lung, 65.9%; in the test with HOP-62 NSCLC it was 39.2%; in the test with NCI-H460 lung, 17.8%; in the test on HOP-92 NSCLC it was 49.1%. For the same molecule, the growth with NCI-H522 lung is 5.49% (active); in the test with A549/ATCC NSCLC, 36.9%; in the test on 786-0 renal it was 42.9%; in the test on COLO 205 colon, 4.32% (active); with DU-145 prostate, 64.9%; in the test with K-562 leukemia, 11.8%. Further, the growth in the test on MALME-3M melanoma was 62.4%; in the test with MDA-MB-231 breast, 49.7%; in the test on RXF 393 renal it was 46.3%; in the test on SF-268 CNS, 50%; with SF-295 CNS, 25.5%; with SF-539 CNS, 33.8%. Also, the results for the growth in the test with UACC-257 melanoma and in the test on M14 melanoma were 60.5% and 11.8%, respectively.
